The source of these data is PubChem BioAssay (NCATS).

Records with an inconclusive call do not appear. Unmarked numbers belong to inactive results. The source made the active and inactive calls. Calls follow the shape of the dose curve; as a rule, active = well fitted inhibition curve with a large enough effect; inconclusive = small, poorly fitted or top-dose-only effect; inactive = no such curve, though single readings can be large or run the other way. Non-standard residues stand in square brackets, D forms with d. Residues, ends and D or L forms follow the SMILES beside them. *: point of attachment. Nva = CCC[C@H](N)C(=O)O; Cbz = O=C(OCc1ccccc1)*
Potency is read from the fitted curve at half-maximal effect.

A short description of the experiment: qHTS Screen of the MIPE 4.0 Collection Against Ewings Sarcoma (TC32) (AID 1259256). Also: nearly all actives have a fitted effect of over 45% in size.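 As to viability (percent of control): 100% = DMSO-treated cells and 0% = medium-only wells without cells.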 The conditions noted are these: TC32 Ewing sarcoma viability, CellTiter-Glo, 48 h; series mostly up to 45.8 µM; viability (percent of control): at the top concentration. The text has this: There is a large unmet medical need for treatments for Ewing sarcoma, a pediatric sarcoma. We sought to identify compounds that inhibited Ewing sarcoma cells in vitro with the goal to then test promising drugs in two drug combinations in vitro to look for synergistic drug combinations. Promising combinations would then proceed to additional validation, including in vivo testing.
Using the NCATS developed oncology compound library called the Mechanism of Interrogation Plate (MIPE), four Ewing sarcoma cell lines were evaluated (TC32, TC71, RDES, EW8). Compounds, in a 12-point titration series, were incubated with cells for 48 hours and the read out was cell viability (CellTiter-Glo from Promega). These initial experiments were used to select appropriate concentrations of each single agent for subsequent two-drug matrix combinations such that the concentrations in the matrices would span both activity and non-activity.
Cells, in the log phase of growth, were seeded in 5 uL of RPMI plus 5% FBS, […] L-glutamine, 100 U/ml penicillin and 100 ug/ml streptomycin into 1536-well solid-bottom white tissue culture treated Greiner Bio One Plates (789173-F) using a MultiDrop Combi (Thermofisher Scientific) dispenser and a small sterile cassette. One column was media alone to be used as a :"no cells" control. The plates were then covered with sterilized stainless steel gasketed lids from Kalypsys. After allowing cells to attach for 4 hours, 23 nL of test compound or control (negative control DMSO and positive control 9.2 uM Bortezomib-final) were added from a 1536-well polypropylene compound source plate to each well using a 1536 head pin tool from Kalypsys. Cells were then incubated for 48 hours at 37C, 95% relative humidity and 5% CO2. After 48 hours, plates were removed from the incubator and 3 uL of CellTiter-Glo (Promega) was added using an Aurora Flying Reagent Dispenser Bioraptor. Plates were incubated at room temperature for 10 minutes prior to reading the luminescence on the Viewlux (PerkinElmer). The relative luciferase units are used to calculate the percent activity using the activity of DMSO in the cells and no cells columns for normalization of no inhibition and full inhibition respectively.
Regarding `O=C(NCc1ccccc1)[C@H](Cc1ccccc1)NC(=O)[C@@H]1O[C@@H]1C(=O)NCCc1ccc(O)cc1`, the Potency was 1.18 µM (active). Still for that read-out and setting: then `CC(C)(C)c1nc2c3cc[nH]c(=O)c3c3cc(F)ccc3c2[nH]1`, with 4.18 µM (active). `Cn1cc(-c2cnn3c(N)c(Br)c([C@H]4CCCNC4)nc23)cn1`: the Potency was 0.187 µM (active).

`N[C@H]1CN(c2c(F)cc3c(=O)c(C(=O)O)cn(C4C[C@@H]4F)c3c2Cl)CC12CC2` (stereo not given in full): the Potency was 0.0033 µM (active). With `Cc1ncc(-c2ccnc(Nc3ccc(S(C)(=O)=O)cc3)n2)n1C(C)C`, the Potency is 4.18 µM (active).

For `CC(C=CC1=C(C)CCCC1(C)C)=CC=CC(C)=CC(=O)Nc1ccc(O)cc1`, the Potency is 12.1 µM (active). As to `C[C@H](NC(=O)C(C#N)=Cc1cccc(Br)n1)c1ccccc1`, the Potency was 18.7 µM (active).

Regarding `C[C@@]12C[C@@]3(O)O[C@@H](O1)[C@]1(COC(=O)c4ccccc4)[C@@H]3C[C@@]12O[C@@H]1O[C@H](CO)[C@@H](O)[C@H](O)[C@@H]1O`, the “viability (percent of control)” value was 124%. As to `c1cncc(CN2CCC(n3ncc4c(N5CCOCC5)nc(-c5ccc6[nH]ccc6c5)nc43)CC2)c1`, the Potency was 5.9 µM (active). On to `NC(=O)N1CCC(CC(=O)N2CCC([C@H]3c4ncc(Br)cc4CCc4cc(Cl)cc(Br)c43)CC2)CC1`, for which the Potency was 0.372 µM (active).

As to `CCCCCN=C(N)NN=Cc1c[nH]c2ccc(OC)cc12`, the Potency was 4.18 µM (active). Same read-out and setting: then `Cc1cc(Nc2ncc3c(n2)N(C)C(=O)N(c2cc(NC(=O)c4cccc(C(F)(F)F)c4)ccc2C)C3)n(C)n1`, with 0.418 µM (active). As to `CC(=O)OCC(=O)[C@@]12N=C(C)O[C@H]1C[C@H]1[C@@H]3CCC4=CC(=O)C=C[C@]4(C)[C@@H]3[C@@H](O)C[C@@]12C`, the “viability (percent of control)” value is 120%. Take `O=c1c(O)c(-c2ccc(O)c(O)c2)oc2cc(O)ccc12`: the Potency is 20.9 µM (active).

As for `Cc1ccc2nc(NCCN)c3ncc(C)n3c2c1`, the Potency is 4.69 µM (active). Take `O=C(O)CCCCCC(=O)NN=C1CCCC1`: the “viability (percent of control)” value is 127%. The same measure, in the same setting: the figure for `COC(=O)[C@@H]1CC2=CC(=O)CC[C@]2(C)[C@@]23O[C@@H]2C[C@@]2(C)[C@H](CC[C@@]24CCC(=O)O4)[C@@H]13` is 118%. For the compound `CS(=O)(=O)N1CCc2c(-c3cnc(N)nc3)nc(N3CCOCC3)nc21`, the Potency is 0.296 µM (active). In the case of `c1cc(CN2CCCNCCNCCCNCC2)ccc1CN1CCCNCCNCCCNCC1`, the “viability (percent of control)” value was 99%. Take `COc1cc(C=CC(=O)CC(=O)C=Cc2ccc(O)c(OC)c2)ccc1O`: the Potency was 12.1 µM (active). Still for that read-out and setting: then `Nc1ccc(C(=O)Nc2cccc(-c3nc(N4CCOCC4)c4oc5ncccc5c4n3)c2)cn1`, with 16.6 µM (active). On to `O=C(C=Cc1ccc(CN(CCO)CCc2c[nH]c3ccccc23)cc1)NO`, for which the Potency is 0.148 µM (active).

In the case of `CN(C)CCN1C(=O)c2cccc3cc(N)cc(c23)C1=O`, the “viability (percent of control)” value is 110%. `COc1cc2c(cc1OC)[C@@H]1C(=O)c3ccc4c(c3O[C@@H]1CO2)C=CC(C)(C)O4`: the Potency is 0.0662 µM (active). Still for that read-out and setting: the figure for `CCc1c(O)cc(O)c(C(=O)c2ccc(OCCN3CCOCC3)c(OC)c2)c1CC(=O)N(CCOC)CCOC` is 0.526 µM (active); for `Cc1cnn(C)c1C(=O)Nc1cc(Nc2ccc3c(C=Cc4ccccn4)n[nH]c3c2)ccc1F` it is 20.9 µM (active). In the case of `C[C@H](NC(=O)Cc1cc(F)cc(F)c1)C(=O)N[C@H](C(=O)OC(C)(C)C)c1ccccc1`, the “viability (percent of control)” value is 119%. In the case of `O=C1NC(O)CCN1[C@@H]1O[C@H](CO)[C@H](O)[C@H]1O` (stereo not given in full), the “viability (percent of control)” value was 141%. In the case of `Cn1cc(CNCC2CCN(c3ncc(C(=O)NO)cn3)CC2)c2ccccc21`, the Potency is 0.0209 µM (active). Still for that read-out and setting: the figure for `CC(=O)[C@]1(O)Cc2c(O)c3c(c(O)c2[C@@H](O[C@H]2C[C@H](N)[C@@H](O)[C@H](C)O2)C1)C(=O)c1ccccc1C3=O` is 0.0047 µM (active); for `N#Cc1c(NC(=O)c2cccc3ccccc23)sc2c1CCCC2` it is 0.235 µM (active). In the case of `Oc1ccc([C@@H]2Oc3ccc(O)cc3[C@@H]3CCC[C@@H]32)cc1`, the Potency was 9.35 µM (active). Regarding `O=C(O)C=Cc1ccc(Cn2ccnc2)cc1`, the “viability (percent of control)” value is 145%. Still for that read-out and setting: the figure for `NC[C@H]1O[C@H](O[C@H]2[C@@H](O)[C@@H](O[C@H]3O[C@H](CO)[C@@H](O)[C@H](N)[C@@H]3O)[C@H](N)C[C@@H]2N)[C@H](N)C[C@H]1O` is 129%; for `CON=C(C(=O)N[C@@H]1C(=O)N2C(C(=O)O)=C(Cn3ccc(=N)n3CCO)CS[C@H]12)c1csc(N)n1` it is 111%; for `O=C(O)C(=O)Nc1cccc(C2=NN=N[N]2)c1` it is 119%.

In the case of `CCC[C@@H](C=O)NC(=O)[C@H](CC(C)C)NC(=O)[C@H](CC(C)C)NC(=O)OCc1ccccc1` (Cbz-Leu-Leu-[Nva]-aldehyde), the Potency is 1.05 µM (active).

In the case of `COC(=O)[C@H](CCCN=C(N)N)NS(=O)(=O)c1ccc(C)cc1`, the “viability (percent of control)” value is 125%. For `CC[C@H]1OC(=O)[C@H](C)[C@@H](O[C@H]2C[C@@](C)(OC)[C@@H](O)[C@H](C)O2)[C@H](C)[C@@H](O[C@@H]2O[C@@H](C)C[C@H](N(C)C)[C@@H]2O)[C@](C)(O)C[C@@H](C)C(=O)[C@H](C)[C@@H](O)[C@]1(C)O`, the “viability (percent of control)” value was 115%.

Regarding `CC[C@]12C=CCN3CC[C@@]4(c5cc([C@@]6(C(=O)OC)C[C@H]7C[C@@H](C(C)(F)F)CN(Cc8c6[nH]c6ccccc86)C7)c(OC)cc5N(C)[C@H]4[C@@](O)(C(=O)OC)[C@H]1OC(C)=O)[C@@H]32`, the “viability (percent of control)” value is 95.9%.
